About 2,100 (0.53%) of roughly 400,000 compounds were called active. Inconclusive results (about 14%) are left out. No rule for the calls is given here. Shown is part of a subset that was picked to be rich in actives.

62 molecules from ChEMBL document CHEMBL1201862, “PubChem BioAssay data set” (2004) can be followed below.

The target in the experiment is Ataxin-2 (Homo sapiens) (UniProt Q99700). Briefly: qHTS for Inhibitors of ATXN expression. The format is functional. A general note: qHTS replaces the single test concentration by a dilution series.
Ataxin-2 (Homo sapiens), sequence (Q99700 whole entry): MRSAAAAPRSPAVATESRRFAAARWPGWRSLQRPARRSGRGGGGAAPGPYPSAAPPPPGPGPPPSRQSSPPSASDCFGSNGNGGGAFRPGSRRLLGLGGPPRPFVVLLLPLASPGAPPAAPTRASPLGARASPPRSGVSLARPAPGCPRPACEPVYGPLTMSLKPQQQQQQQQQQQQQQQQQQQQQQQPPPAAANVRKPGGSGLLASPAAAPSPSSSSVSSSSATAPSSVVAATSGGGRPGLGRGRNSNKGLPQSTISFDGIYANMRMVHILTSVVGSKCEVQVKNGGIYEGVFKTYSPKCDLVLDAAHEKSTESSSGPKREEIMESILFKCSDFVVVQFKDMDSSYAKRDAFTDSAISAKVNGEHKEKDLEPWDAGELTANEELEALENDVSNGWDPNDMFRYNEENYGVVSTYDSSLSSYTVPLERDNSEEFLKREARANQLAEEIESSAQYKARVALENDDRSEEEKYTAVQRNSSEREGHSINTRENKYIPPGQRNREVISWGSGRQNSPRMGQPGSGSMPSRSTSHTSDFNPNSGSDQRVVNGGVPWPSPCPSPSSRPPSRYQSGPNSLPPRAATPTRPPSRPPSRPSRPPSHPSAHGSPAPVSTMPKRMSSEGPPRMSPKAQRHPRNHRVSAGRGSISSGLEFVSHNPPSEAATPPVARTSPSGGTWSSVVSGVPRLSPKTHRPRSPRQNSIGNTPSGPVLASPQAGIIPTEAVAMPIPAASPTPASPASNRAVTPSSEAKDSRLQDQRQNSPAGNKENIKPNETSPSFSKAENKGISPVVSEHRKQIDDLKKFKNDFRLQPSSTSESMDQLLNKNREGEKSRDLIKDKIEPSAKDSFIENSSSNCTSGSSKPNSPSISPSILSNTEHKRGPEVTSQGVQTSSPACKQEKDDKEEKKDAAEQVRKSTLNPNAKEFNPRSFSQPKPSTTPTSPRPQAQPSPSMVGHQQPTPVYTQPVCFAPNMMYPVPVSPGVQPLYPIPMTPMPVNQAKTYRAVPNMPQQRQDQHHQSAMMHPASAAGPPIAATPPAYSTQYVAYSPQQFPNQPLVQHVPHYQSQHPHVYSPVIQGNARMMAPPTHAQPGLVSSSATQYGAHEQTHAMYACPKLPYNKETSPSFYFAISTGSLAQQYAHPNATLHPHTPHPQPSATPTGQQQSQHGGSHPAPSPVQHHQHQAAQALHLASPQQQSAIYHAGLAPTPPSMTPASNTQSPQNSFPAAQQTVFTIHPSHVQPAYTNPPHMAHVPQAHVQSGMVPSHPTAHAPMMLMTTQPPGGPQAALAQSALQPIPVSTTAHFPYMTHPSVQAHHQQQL
As for `C=CCNC(=S)N/N=C/c1ccc(-c2ccc(OC)cc2)o1`, the Potency entry is “inactive”.

Regarding `O=C(NCCO)/C(=C\c1ccco1)NC(=O)c1cccs1`, the Potency entry was “inactive”.

Regarding `Cc1nnc(N2CCCC(C(=O)Nc3cc(F)ccc3F)C2)c2nn(-c3ccccc3)c(C)c12` (configuration not stated), the Potency was 35.5 µM (active).

As to `O=C(CC(=O)c1c(F)cccc1Cl)c1ccccc1O`, the Potency result is “inactive”.

As for `CCCCNc1c(-c2ccc(SC3CCCCC3)cc2)nc2cnccn12`, the Potency result was “inactive”.

Consider `c1cc2c3c(cccc3c1)NC1(CCC3(CC1)Nc1cccc4cccc(c14)N3)N2`, for which the Potency is 35.5 µM (active).

In the case of `OCCNc1c2ccccc2nc2ccccc12`, the Potency entry was “inactive”.

Take `COc1ccc(-c2nc3ccccc3c(=O)n2CCOc2c(C)cccc2C)cc1`: the Potency result is “inactive”.

Turning to `C=CCn1c2ccccc2c2nnc(SCCCn3c(=O)[nH]c4ccccc43)nc21`, the Potency was 39.8 µM (active).

Regarding `COC(=O)c1cc(-c2cc(OC)ccc2OC)nc2c1c(=O)n(C)c(=O)n2Cc1ccccc1`, the Potency entry is “inactive”.

Turning to `COc1ccc(C2=CC(c3ccc(OC)c(OC)c3)n3nnnc3N2)c(OC)c1` (configuration not stated), the Potency entry was “inactive”.

As for `Cc1c(O)ccc2c(CC(=O)N[C@@H](Cc3ccccc3)C(=O)O)cc(=O)oc12`, the Potency entry was “inactive”.

As to `COC(=O)C1=CN(C2CC2)C=C(C(=O)OC)C1c1ccc(C(=O)OC)cc1`, the Potency result is “inactive”.

On to `O=C(O)c1ccc(-n2cc(-c3cc4ccccc4oc3=O)nc2S)cc1`, for which the Potency entry was “inactive”.

In the case of `CC(C)(C)NC(=O)NCc1cccnc1`, the Potency entry is “inactive”.

Turning to `Fc1ccc(C2=CC(c3ccc(Br)o3)n3ncnc3N2)cc1` (configuration not stated), the Potency result was “inactive”.

`CCN/N=C(\Cc1nc2ccccc2[nH]1)c1ccccc1`: the Potency result is “inactive”.

As to `COc1ccc(CCNC(=O)CCS(=O)(=O)c2ccc3nc(C)sc3c2)cc1OC`, the Potency result was “inactive”.

As for `CCOC(=O)NC(=O)/C(=C/Nc1ccc(Cl)c(Cl)c1Cl)C(C)=O`, the Potency entry is “inactive”.

For `CC1CCC(NC(=O)COC(=O)CNC(=O)c2ccc3ccccc3c2)CC1` (configuration not stated), the Potency entry is “inactive”.

For the molecule `CC(=O)Nc1ccc(NC(=O)C(C)OC(=O)c2ccccc2C(=O)c2ccc(Cl)c([N+](=O)[O-])c2)cc1` (configuration not stated), the Potency was 39.8 µM (active).

In the case of `CC1(c2ccccc2)NC(=O)N(CC(=O)NCc2cccc(Cl)c2)C1=O` (configuration not stated), the Potency entry was “inactive”.

With `COc1ccc(Cn2c(=O)[nH]c3cc(C(=O)NCCCN4CCCC4)ccc3c2=O)cc1`, the Potency entry is “inactive”.

Take `Cc1cc(NC(=O)CSc2nc3c(C)cccc3cc2C#N)no1`: the Potency result was “inactive”.

As for `CC(=O)c1ccc(S(=O)(=O)NCCC(=O)N2CCN(c3ccccn3)CC2)cc1`, the Potency result is “inactive”.

Consider `COc1ccc(C2=NN(C(=O)COC(=O)c3ccc(S(C)(=O)=O)c([N+](=O)[O-])c3)C(c3ccco3)C2)cc1` (configuration not stated), for which the Potency is 23.8 µM (active).

In the case of `O=C(Oc1ccc2c(-c3ccccc3)cc(=O)oc2c1)c1cccs1`, the Potency result was “inactive”.

As for `COc1c2c(c3c(c1OC)c(=O)c1ccccc1n3C)OCO2`, the Potency result is “inactive”.

In the case of `CCN=C(S)N1CCN(S(=O)(=O)c2ccc(C)c(C)c2)CC1`, the Potency entry was “inactive”.

As for `COc1ccc(Cl)cc1NC(=O)CN1C(=O)NC(C)(Cc2ccc(OC)c(OC)c2)C1=O` (configuration not stated), the Potency result was “inactive”.

As for `CC(C)C[C@@H](COCc1ccc(Cl)cc1)N1CCN(C(=O)c2ccc(C(F)(F)F)cc2)CCC1=O`, the Potency is 31.6 µM (active).

As to `CC[C@]12c3[nH]c4ccc(Cl)cc4c3CCN1C(=O)[C@@H](CC(=O)NC/C=C(\C)CCC=C(C)C)C[C@@H]2C(=O)N1CCN(C(=O)C2CC2)CC1`, the Potency is 25.1 µM (active).

Take `CSC1=NN(c2ccccc2)CN(c2ccccc2)N1C`: the Potency entry is “inactive”.

Regarding `CCCNC(=O)c1nnsc1[S+]([O-])c1ccc(Cl)cc1` (configuration not stated), the Potency was 6.7 µM (active).

Regarding `NC(=O)c1ccc(NC(=O)COC(=O)c2c3c(nc4ccccc24)/C(=C\c2ccc4c(c2)OCO4)CCC3)cc1`, the Potency result was “inactive”.

As to `CCCCCCCCN1C(=O)[C@H](CC(=O)NCC2CCCCC2)C[C@@]2(C(=O)OC)CCCCC=C12`, the Potency is 25.1 µM (active).

With `CC[n+]1c(/C=C2/C=C(C)CC(C)(C)C2)sc2ccc(OC)cc21`, the Potency was 39.8 µM (active).

Take `NNC(=O)c1oc2ccccc2c1-n1cccc1`: the Potency entry is “inactive”.

Turning to `CCOc1ccc(S(=O)(=O)N2CCN(C)CC2)cc1NC(=O)c1ccccc1F`, the Potency result was “inactive”.

For the molecule `Cc1cc(Sc2ccc([N+](=O)[O-])cn2)ccc1Br`, the Potency result is “inactive”.

As to `C=CCNc1nnc(SC2CC(=O)N(c3ccc(OC)cc3)C2=O)s1` (configuration not stated), the Potency was 39.8 µM (active).

As to `COC(=O)Cn1c2ccccc2c2nc3ccccc3nc21`, the Potency entry was “inactive”.

For `Brc1ccc(N/N=C(/N=Nc2nn[nH]n2)c2ccccc2)cc1`, the Potency is 35.5 µM (active).

As for `CC1(C)CC(=O)C=C(Nc2cccc(C(F)(F)F)c2)C1`, the Potency result is “inactive”.

As to `Cc1cccc(C(=O)/N=c2/c(C#N)cc3c(=O)n4cccc(C)c4nc3n2Cc2ccco2)c1`, the Potency result is “inactive”.

On to `COc1cc(N)ccc1Nc1c2ccccc2nc2ccccc12`, for which the Potency result was “inactive”.

As for `COc1cc(/C=C2\SC(=S)N(NC(=O)c3ccc(O)cc3)C2=O)ccc1O`, the Potency was 12.6 µM (active).

Take `O=C(CCN1CCc2ccccc2C(O)(c2ccccc2)C1)c1ccc2c(c1)OCCO2` (configuration not stated): the Potency is 39.8 µM (active).

For `O=C(O)c1ccc(N/N=C/c2ccc(-c3ccc(Cl)cc3Cl)o2)cc1`, the Potency result is “inactive”.

As to `COC(=O)c1c(C)oc2ccc(N(C(=O)Oc3ccccc3)S(=O)(=O)c3ccc(Cl)c([N+](=O)[O-])c3)cc12`, the Potency was 35.5 µM (active).

Regarding `O=C1N/C(=C/c2cccn2-c2ccccc2)C(=O)N1Cc1ccc(F)cc1`, the Potency entry is “inactive”.

For `COc1cc(/C=C/C(=O)OCC(=O)NC2CCS(=O)(=O)C2)ccc1OC(F)F` (configuration not stated), the Potency result is “inactive”.

With `Fc1ccc(-c2cc(C(F)(F)C(F)F)n[nH]2)cc1`, the Potency result is “inactive”.

Turning to `CCC(=O)c1cc2c(C)cc(=O)oc2c(C)c1OC(=O)C(C)C`, the Potency entry was “inactive”.

As to `Nc1nc(O)c(CCCOc2ccc(NC(=O)CBr)cc2)c(-c2ccccc2)n1`, the Potency is 25.1 µM (active).

Take `c1ccc(-c2nc(N3CCCCC3)nc3ccccc23)cc1`: the Potency entry was “inactive”.

As for `O=C1CCC[C@@H]2C[C@@]3(C[C@@H]4CCN1[C@H]24)Nc1cc(Cl)c(Cl)cc1N=C3NCc1ccccc1`, the Potency is 35.5 µM (active).

Take `Cc1c(O)c(CN2CCCC2)cc2c3c(c(=O)oc12)CCC3`: the Potency result was “inactive”.

For the molecule `Oc1ncc(I)cc1I`, the Potency entry was “inactive”.

On to `Cc1ccc(-c2cc(C(=O)NN3CCOCC3)c3cc(Br)ccc3n2)o1`, for which the Potency entry was “inactive”.

As to `CC(C)=CCc1c2c(c3occ(-c4ccc(O)cc4)c(=O)c3c1O)C=CC(C)(C)O2`, the Potency was 25.1 µM (active).

In the case of `O=S(=O)(c1ccccc1)c1ccc(N2CCCCCC2)cc1`, the Potency entry is “inactive”.
